# Laboratory results as given in ChEMBL document CHEMBL2218924, “A broad activity screen in support of a chemogenomic map for kinase signalling research and drug discovery” (Biochem J, 2013).
# What was measured:
# [1] = target: T1, Ephrin type-A receptor 3 (Homo sapiens) (UniProt P29320); conditions: at 10 µM
# T1 sequence (whole entry): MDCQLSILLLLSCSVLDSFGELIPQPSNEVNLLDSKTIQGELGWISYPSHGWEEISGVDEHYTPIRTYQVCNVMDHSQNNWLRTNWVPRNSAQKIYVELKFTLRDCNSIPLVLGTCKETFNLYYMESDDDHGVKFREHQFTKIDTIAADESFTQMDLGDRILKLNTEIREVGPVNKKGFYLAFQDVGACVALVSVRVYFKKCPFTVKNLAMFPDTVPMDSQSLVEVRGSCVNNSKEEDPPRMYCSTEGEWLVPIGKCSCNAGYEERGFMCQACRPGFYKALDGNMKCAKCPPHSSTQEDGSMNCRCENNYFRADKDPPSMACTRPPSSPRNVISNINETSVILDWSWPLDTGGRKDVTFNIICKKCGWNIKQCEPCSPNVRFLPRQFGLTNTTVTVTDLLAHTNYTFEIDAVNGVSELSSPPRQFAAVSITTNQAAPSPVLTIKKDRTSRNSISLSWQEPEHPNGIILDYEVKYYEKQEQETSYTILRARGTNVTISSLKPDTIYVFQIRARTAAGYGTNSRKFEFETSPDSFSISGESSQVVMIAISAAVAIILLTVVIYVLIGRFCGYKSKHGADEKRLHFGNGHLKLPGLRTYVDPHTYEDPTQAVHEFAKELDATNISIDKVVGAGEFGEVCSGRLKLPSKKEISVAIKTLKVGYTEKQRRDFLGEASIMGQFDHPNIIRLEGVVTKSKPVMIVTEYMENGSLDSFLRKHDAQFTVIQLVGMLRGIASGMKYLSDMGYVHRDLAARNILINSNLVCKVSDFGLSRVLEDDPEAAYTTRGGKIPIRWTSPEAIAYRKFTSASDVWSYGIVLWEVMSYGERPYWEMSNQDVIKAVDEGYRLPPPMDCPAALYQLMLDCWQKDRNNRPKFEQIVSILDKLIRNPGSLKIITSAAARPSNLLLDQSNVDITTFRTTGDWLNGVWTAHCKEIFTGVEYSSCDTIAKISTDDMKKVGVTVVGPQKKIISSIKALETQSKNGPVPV
# [2] = target: Ephrin type-A receptor 4 (Homo sapiens) (UniProt P54764); conditions: at 1 µM
# Ephrin type-A receptor 4 (Homo sapiens), sequence (P54764 whole entry): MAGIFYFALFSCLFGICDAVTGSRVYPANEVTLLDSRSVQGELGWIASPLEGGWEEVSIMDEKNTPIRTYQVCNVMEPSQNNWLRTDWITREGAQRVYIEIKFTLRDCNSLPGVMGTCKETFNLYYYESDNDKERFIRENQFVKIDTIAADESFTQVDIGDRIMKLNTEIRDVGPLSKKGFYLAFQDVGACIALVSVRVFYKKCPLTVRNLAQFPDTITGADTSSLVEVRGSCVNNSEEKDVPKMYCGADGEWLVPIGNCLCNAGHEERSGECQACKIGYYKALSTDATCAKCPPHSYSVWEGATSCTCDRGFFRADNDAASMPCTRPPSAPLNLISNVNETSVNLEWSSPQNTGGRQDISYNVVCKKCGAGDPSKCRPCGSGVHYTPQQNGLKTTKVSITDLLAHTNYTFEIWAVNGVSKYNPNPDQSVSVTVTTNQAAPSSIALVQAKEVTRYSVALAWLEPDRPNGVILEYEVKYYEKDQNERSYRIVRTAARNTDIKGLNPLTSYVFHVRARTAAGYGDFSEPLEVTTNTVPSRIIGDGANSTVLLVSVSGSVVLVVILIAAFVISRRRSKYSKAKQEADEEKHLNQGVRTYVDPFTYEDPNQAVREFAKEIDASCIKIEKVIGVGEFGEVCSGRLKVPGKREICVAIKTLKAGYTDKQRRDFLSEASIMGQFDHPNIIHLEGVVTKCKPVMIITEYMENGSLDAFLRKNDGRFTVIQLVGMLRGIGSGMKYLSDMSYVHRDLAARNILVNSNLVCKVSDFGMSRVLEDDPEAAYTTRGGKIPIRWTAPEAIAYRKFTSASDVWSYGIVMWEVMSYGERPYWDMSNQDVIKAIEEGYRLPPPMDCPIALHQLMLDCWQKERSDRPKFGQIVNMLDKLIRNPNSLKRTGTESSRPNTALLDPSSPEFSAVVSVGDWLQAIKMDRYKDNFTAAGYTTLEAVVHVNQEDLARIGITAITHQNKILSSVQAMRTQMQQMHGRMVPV
# [3] = target: Ephrin type-A receptor 4 (Homo sapiens) (UniProt P54764); conditions: at 10 µM
# [4] = target: Ephrin type-A receptor 5 (Homo sapiens) (UniProt P54756); conditions: at 1 µM
# Ephrin type-A receptor 5 (Homo sapiens), sequence (P54756 whole entry): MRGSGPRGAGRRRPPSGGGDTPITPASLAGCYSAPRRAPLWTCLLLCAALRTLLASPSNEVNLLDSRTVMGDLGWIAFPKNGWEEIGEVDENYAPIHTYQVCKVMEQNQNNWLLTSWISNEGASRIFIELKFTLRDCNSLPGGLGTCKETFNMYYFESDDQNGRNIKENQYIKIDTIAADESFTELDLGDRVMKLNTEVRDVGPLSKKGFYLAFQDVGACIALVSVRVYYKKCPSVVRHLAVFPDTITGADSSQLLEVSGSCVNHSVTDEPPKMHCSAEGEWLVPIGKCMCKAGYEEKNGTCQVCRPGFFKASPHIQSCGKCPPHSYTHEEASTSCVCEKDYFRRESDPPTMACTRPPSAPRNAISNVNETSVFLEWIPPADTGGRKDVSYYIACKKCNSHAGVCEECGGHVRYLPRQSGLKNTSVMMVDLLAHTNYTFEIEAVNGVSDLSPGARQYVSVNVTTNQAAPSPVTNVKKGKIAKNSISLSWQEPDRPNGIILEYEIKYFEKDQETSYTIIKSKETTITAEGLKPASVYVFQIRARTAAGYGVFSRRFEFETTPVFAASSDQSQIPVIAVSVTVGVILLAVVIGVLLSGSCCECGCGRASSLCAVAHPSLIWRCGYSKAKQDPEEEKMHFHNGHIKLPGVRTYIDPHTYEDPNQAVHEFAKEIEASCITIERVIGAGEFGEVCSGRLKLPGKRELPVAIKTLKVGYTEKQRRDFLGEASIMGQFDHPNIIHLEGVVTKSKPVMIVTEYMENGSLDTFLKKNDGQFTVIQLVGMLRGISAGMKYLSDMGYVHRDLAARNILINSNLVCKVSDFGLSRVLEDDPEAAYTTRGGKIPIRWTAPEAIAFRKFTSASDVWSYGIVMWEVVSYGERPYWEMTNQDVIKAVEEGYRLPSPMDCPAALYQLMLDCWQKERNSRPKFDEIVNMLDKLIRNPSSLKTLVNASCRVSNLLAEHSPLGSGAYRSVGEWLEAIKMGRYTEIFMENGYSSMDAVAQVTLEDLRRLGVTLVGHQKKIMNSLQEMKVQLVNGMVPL
# [5] = target: Ephrin type-A receptor 5 (Homo sapiens) (UniProt P54756); conditions: at 10 µM
# [6] = target: Ephrin type-A receptor 7 (Homo sapiens) (UniProt Q15375); conditions: at 1 µM
# Ephrin type-A receptor 7 (Homo sapiens), sequence (Q15375 28-998 limits assumed): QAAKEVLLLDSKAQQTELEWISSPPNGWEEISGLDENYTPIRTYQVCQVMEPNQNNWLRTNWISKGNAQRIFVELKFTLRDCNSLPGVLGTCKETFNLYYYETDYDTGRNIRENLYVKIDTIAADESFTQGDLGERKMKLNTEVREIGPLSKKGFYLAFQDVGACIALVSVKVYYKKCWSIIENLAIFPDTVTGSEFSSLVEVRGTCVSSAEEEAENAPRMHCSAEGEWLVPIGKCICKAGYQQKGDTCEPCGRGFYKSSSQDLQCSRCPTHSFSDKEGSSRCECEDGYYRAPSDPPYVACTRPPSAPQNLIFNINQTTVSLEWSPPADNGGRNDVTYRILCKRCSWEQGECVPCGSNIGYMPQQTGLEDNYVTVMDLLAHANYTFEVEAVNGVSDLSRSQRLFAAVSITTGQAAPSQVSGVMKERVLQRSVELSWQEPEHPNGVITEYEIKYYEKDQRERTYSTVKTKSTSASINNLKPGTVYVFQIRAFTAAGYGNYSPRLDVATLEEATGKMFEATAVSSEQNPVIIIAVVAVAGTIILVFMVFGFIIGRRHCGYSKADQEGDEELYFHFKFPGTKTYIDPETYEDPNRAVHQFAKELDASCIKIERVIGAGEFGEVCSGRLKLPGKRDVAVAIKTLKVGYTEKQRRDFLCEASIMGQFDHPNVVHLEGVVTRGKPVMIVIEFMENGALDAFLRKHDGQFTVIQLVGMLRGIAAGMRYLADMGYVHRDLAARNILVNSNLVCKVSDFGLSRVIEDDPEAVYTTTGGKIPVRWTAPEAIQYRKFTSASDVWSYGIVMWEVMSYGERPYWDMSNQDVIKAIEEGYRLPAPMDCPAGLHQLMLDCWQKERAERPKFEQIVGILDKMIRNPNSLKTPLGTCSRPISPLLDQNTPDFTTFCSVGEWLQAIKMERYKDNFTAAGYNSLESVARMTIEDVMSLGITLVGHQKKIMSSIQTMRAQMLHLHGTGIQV
# [7] = target: Ephrin type-A receptor 7 (Homo sapiens) (UniProt Q15375); conditions: at 10 µM
# [8] = target: T2, Ephrin type-A receptor 8 (Homo sapiens) (UniProt P29322); conditions: at 1 µM
# T2 sequence (whole entry): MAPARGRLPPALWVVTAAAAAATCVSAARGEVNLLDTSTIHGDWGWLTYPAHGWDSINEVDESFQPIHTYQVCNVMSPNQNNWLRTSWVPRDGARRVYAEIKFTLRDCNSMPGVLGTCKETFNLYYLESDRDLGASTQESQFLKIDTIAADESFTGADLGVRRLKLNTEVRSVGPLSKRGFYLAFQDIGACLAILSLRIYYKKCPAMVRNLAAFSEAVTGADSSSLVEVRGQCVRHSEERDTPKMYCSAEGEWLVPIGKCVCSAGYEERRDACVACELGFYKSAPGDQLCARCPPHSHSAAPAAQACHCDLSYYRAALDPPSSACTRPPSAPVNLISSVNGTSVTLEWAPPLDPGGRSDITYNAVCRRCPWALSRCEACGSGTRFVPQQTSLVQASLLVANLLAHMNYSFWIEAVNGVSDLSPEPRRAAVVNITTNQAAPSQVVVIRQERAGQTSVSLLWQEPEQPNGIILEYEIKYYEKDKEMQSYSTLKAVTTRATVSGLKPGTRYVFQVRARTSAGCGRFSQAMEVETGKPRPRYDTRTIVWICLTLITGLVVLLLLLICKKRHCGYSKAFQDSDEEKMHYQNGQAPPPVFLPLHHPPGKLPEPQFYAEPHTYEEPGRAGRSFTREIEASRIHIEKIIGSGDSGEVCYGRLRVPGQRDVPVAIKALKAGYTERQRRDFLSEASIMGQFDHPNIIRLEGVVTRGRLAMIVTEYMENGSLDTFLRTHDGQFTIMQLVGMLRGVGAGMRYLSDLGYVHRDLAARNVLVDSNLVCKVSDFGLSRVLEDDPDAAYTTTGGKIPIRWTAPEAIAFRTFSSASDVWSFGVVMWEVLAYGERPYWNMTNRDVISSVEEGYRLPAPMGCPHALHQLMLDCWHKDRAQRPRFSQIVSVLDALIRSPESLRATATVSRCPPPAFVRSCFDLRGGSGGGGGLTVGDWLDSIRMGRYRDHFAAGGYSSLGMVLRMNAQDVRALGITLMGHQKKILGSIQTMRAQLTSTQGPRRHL
# [9] = target: T2, Ephrin type-A receptor 8 (Homo sapiens); conditions: at 10 µM
# [10] = target: T3, Ephrin type-B receptor 1 (Homo sapiens) (UniProt P54762); conditions: at 1 µM
# T3 sequence (whole entry): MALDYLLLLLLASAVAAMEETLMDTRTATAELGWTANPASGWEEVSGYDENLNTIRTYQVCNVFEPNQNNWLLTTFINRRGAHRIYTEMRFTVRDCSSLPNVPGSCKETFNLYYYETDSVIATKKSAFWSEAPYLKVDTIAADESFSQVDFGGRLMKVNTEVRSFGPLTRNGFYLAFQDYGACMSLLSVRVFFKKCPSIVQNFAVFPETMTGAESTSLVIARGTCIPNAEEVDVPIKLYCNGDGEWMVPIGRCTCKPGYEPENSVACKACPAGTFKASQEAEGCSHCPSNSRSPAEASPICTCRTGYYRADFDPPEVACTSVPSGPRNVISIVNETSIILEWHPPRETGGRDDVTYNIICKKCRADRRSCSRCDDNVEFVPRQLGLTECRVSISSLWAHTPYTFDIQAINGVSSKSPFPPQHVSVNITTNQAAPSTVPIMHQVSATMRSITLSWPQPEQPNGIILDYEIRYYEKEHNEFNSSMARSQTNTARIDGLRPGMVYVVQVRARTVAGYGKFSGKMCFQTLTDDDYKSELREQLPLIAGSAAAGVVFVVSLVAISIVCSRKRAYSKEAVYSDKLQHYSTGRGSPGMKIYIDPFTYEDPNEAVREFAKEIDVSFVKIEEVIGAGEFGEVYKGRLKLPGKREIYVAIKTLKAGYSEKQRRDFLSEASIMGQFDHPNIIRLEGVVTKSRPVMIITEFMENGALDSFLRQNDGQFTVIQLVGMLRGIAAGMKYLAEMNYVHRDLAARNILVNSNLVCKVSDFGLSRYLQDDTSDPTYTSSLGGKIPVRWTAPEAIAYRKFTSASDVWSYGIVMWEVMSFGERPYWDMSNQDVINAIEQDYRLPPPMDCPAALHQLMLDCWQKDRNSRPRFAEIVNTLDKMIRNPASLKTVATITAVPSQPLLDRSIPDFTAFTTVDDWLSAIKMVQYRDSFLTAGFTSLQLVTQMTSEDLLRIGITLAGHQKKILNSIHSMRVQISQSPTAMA
compound,measurement,setting,value
CC(C)(C)n1nc(Cc2cccc3ccccc23)c2c(N)ncnc21,residual activity,[1],8%
same,residual activity,[2],47%
same,residual activity,[3],5%
same,residual activity,[4],21%
same,residual activity,[5],5%
same,residual activity,[6],89%
same,residual activity,[7],33%
same,residual activity,[8],33%
same,residual activity,[9],6%
same,residual activity,[10],13%
